Assay results taken from the supplement of paper PMC10670038.
Structures can show the parent of a compound that is named as a salt. ± gives the standard deviation of the averaged measurements. In all, about 2,000 compounds were measured (“relative cell viability vs DMSO, compound + 0.2 uM CuET”: median about 1, lowest 2% from about 0.25 on). The full list was thinned out, with the lowest values kept by preference.

System: TE10
Test: relative cell viability vs DMSO, compound + 0.2 uM CuET (fraction); TE10 is an esophageal squamous carcinoma line; higher = less cytotoxic
Settings: 2 µM; co-treatment: CuET (bis(diethyldithiocarbamate)copper) 0.2 uM; 48 h
Method: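 TE10 ESCC cells (1,000/well, 384-well plates) were treated with Selleck bioactive library compounds at 2 uM combined with 0.2 uM CuET (copper diethyldithiocarbamate) for 48 h. Viability was read by CellTiter-Glo and expressed relative to DMSO wells. Two technical replicates (A, B).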

Row | Structure (SMILES) | relative cell viability
1 | CC(C)(C)C(=O)Nc1ccc2c(c1)C(=O)C(=O)c1ccccc1-2 | 0.026 ± 0.0042
2 | CC(=O)Nc1ccccc1 [Acetanilide] | 1.018 ± 0.0034
3 | O=C1c2ccccc2C(=O)c2c1ccc(O)c2O [Alizarin] | 1.1 ± 0.029
4 | COc1ccc(OC)c(C2C(C#N)=C(N)Oc3n[nH]c(-c4ccc5ccccc5c4)c32)c1 (configuration not stated) | 1.06 ± 0.048
5 | CN(c1ccccc1CNc1nc(Nc2ccc3c(c2)CC(=O)N3)ncc1C(F)(F)F)S(C)(=O)=O | 0.709 ± 0.029
6 | Cc1ccc(NC(=O)c2ccc(CN3CCN(C)CC3)cc2)cc1Nc1nccc(-c2cccnc2)n1 [Imatinib Mesylate (STI571)] | 1.43 ± 0.12
7 | Nc1ccccc1NC(=O)c1ccc(CNc2nccc(-c3cccnc3)n2)cc1 [Mocetinostat (MGCD0103)] | 0.249 ± 0.039
8 | Cc1ccc(NC(=O)c2ccc(CN3CCN(C)CC3)cc2)cc1Nc1nccc(-c2cccnc2)n1 [Imatinib (STI571)] | 1.05 ± 0.1
9 | Nc1ccccc1NC(=O)c1ccc(CNC(=O)OCc2cccnc2)cc1 [Entinostat (MS-275)] | 0.321 ± 0.033
10 | O=C1Cc2c([nH]c3ccc(Br)cc23)-c2ncccc2N1 [1-Azakenpaullone] | 1.17 ± 0.11
11 | Cc1ccc(-c2csc(NC(=O)c3ccccc3)n2)c(C)c1 | 1.22 ± 0.19
12 | Cn1c(Nc2ccc(C(F)(F)F)cc2)nc2cc(Oc3ccnc(-c4ncc(C(F)(F)F)[nH]4)c3)ccc21 | 0.847 ± 0.035
13 | CCCc1nc(C)c2c(=O)nc(-c3cc(S(=O)(=O)N4CCN(CC)CC4)ccc3OCC)[nH]n12 [Vardenafil HCl Trihydrate] | 1.1 ± 0.062
14 | O=C(c1ccc(F)cc1)N1CCCC(c2nc(-c3ccc(F)cc3)no2)C1 (configuration not stated) | 1.12 ± 0.22
15 | C=CC(=O)N1CC(=Cc2ccc([N+](=O)[O-])cc2)C(=O)C(=Cc2ccc([N+](=O)[O-])cc2)C1 | 0.126 ± 0.015
16 | CN1C(C(=O)Nc2ccccn2)=C(O)c2ccccc2S1(=O)=O [Piroxicam] | 1.02 ± 0.064
17 | Nc1ccccc1NC(=O)c1cnccn1 | 1.16 ± 0.018
18 | CC(C)Oc1ccc2c(=O)c(-c3ccccc3)coc2c1 [Ipriflavone (Osteofix)] | 0.968 ± 0.056
19 | CCC(=O)OCC(=O)[C@@]1(OC(=O)CC)[C@@H](C)C[C@H]2[C@@H]3CCC4=CC(=O)C=C[C@]4(C)[C@@]3(F)[C@@H](O)C[C@@]21C [Betamethasone Dipropionate] | 1.05 ± 0.052
20 | CC(C)(C)c1ccc(S(=O)(=O)/C=C/C#N)cc1 | 0.107 ± 0.0014
21 | Cc1ccc(S(=O)(=O)C=CC#N)cc1 | 0.101 ± 0.0039
22 | Cc1cc(C)c(-c2csc(NC(=O)c3ccccc3)n2)c(C)c1 | 1.17 ± 0.069
23 | O=C(NO)c1ccc(CC(=O)N(CCO)c2ccccc2)cc1 | 1.056 ± 0.0057
24 | O=C1NC(=NCc2cccs2)S/C1=C\c1ccc2ncccc2c1 | 1.12 ± 0.078
25 | CC(Oc1cc(-c2cnn(C3CCNCC3)c2)cnc1N)c1c(Cl)ccc(F)c1Cl [(S)-crizotinib] | 1.12 ± 0.028
26 | CC(C)(C)C(=O)OCOP(=O)(COCCn1cnc2c(N)ncnc21)OCOC(=O)C(C)(C)C [Adefovir Dipivoxil] | 1.02 ± 0.035

Row | Structure (SMILES) | relative cell viability
27 | Cc1cc(Nc2cc(CN3CCOCC3)c3nc(C)c(Cc4ccc(Cl)cc4F)n3n2)n[nH]1 | 0.92 ± 0.046
28 | O=C1C(c2c(O)[nH]c3ccccc23)=Nc2ccccc21 [Indirubin] | 0.978 ± 0.15
29 | CC(C)C[C@H](NC(=O)CNC(=O)c1cc(Cl)ccc1Cl)B1OC(=O)CC(CC(=O)O)(C(=O)O)O1 (some centres not stated) | 0.818 ± 0.048
30 | O=C1N=C(O)NC1(c1ccccc1)c1ccccc1 [Phenytoin sodium] | 0.961 ± 0.045
31 | COc1ccc(Cn2ccc3ccc(C(=O)NO)cc32)cc1 | 0.685 ± 0.085
32 | CCN(CC)Cc1ccc2cc(COC(=O)Nc3ccc(C(=O)NO)cc3)ccc2c1 [Givinostat (ITF2357)] | 0.192 ± 0.018
33 | CCN(CC)CCNC(=O)c1ccc(N)cc1 [Procainamide HCl] | 0.957 ± 0.026
34 | C=CC(=O)N1CCN(C(=O)CNc2cc(I)c(Cl)cc2O)CC1 [K-Ras(G12C) inhibitor 12] | 1.06 ± 0.13
35 | C=CC(C)(C)c1cc(C=CC(=O)c2ccc(O)cc2)c(OC)cc1O [Licochalcone A] | 1.008 ± 0.0053
36 | CN1CC[C@@H](c2c(O)cc(O)c3c(=O)cc(-c4ccccc4Cl)oc23)[C@@H]1CO | 0.7 ± 0.044
37 | CNC(=O)c1c(F)cccc1Nc1nc(Nc2cc3c(cc2OC)CCN3C(=O)CN(C)C)nc2[nH]ccc12 | 1.06 ± 0.1
38 | CC1(C)O[C@@H]2C[C@H]3[C@@H]4CCC5=CC(=O)CC[C@]5(C)[C@@]4(F)[C@@H](O)C[C@]3(C)[C@]2(C(=O)CCl)O1 [Halcinonide] | 0.905 ± 0.0084
39 | NC(=O)c1ccc(-c2nc(-c3ccc4c(c3)OCCO4)c(-c3ccccn3)[nH]2)cc1 | 0.996 ± 0.12
40 | CC(COc1ccccc1)N(CCCl)Cc1ccccc1 (configuration not stated) [Phenoxybenzamine HCl] | 1.07 ± 0.07
41 | CC(C)N(CCC(=O)c1ccc2ccccc2c1)Cc1ccccc1 | 0.1814 ± 0.0002
42 | C/C(=C\C(=O)Nc1ccccc1C(=O)O)c1ccc2ccccc2c1 | 1.14 ± 0.058
43 | Cn1cc(-c2ccc3c(c2)CCN3C(=O)Cc2cccc(C(F)(F)F)c2)c2c(N)ncnc21 | 0.897 ± 0.087
44 | CN(C)CCN1C(=O)c2cccc3cc(N)cc(c23)C1=O [Amonafide] | 1.042 ± 0.0065
45 | COc1ccc(C2=NC(c3ccc(Cl)cc3)C(c3ccc(Cl)cc3)N2C(=O)N2CCNC(=O)C2)c(OC(C)C)c1 (configuration not stated) [Nutlin-3b] | 1.17 ± 0.094
46 | COc1ccc(C2=NC(c3ccc(Cl)cc3)C(c3ccc(Cl)cc3)N2C(=O)N2CCNC(=O)C2)c(OC(C)C)c1 (configuration not stated) [Nutlin-3a] | 1.149 ± 0.0057
47 | O=C(Oc1cc(S(=O)(=O)c2ccccc2)ccc1[N+](=O)[O-])c1ccc(Cl)cc1 | 1.04 ± 0.07
48 | COc1cc(-c2cc(-c3ccc(N4CCNCC4)cc3)cnc2C)cc(OC)c1OC | 0.87 ± 0.053
49 | COc1ccc(-c2ccc3ncc4c(c3c2)n(-c2ccc(N3CCNCC3)c(C(F)(F)F)c2)c(=O)n4C)cn1 | 0.104 ± 0.0046
50 | Nc1ccc(-c2ccc3ncc4ccc(=O)n(-c5cccc(C(F)(F)F)c5)c4c3c2)cn1 [Torin 2] | 0.569 ± 0.16
51 | Cc1c(NC(=O)c2ccc(C(C)(C)C)cc2)cccc1-c1cn(C)c(=O)c(Nc2ccc(C(=O)N3CCOCC3)cc2)n1 | 1.04 ± 0.046
52 | Cc1ccccc1C(=O)Nc1ccc(C(=O)N2CCCC(O)c3cc(Cl)ccc32)c(C)c1 (configuration not stated) [Tolvaptan] | 1.05 ± 0.075
